In PubChem BioAssay (Tox21):
Records with an inconclusive call do not appear. Calls of active or inactive are those of the source. Unless noted, the call rests on the fitted dose curve.

Key:
[1] = Nuclear factor erythroid 2-related factor 2/antioxidant responsive element (Nrf2/ARE) small molecule agonists: qHTS cell viability counter screen in human keratinocytes (AID 1919968; active means well fitted curve in the direction sought with a large enough effect in the repeat runs; an effect the other way counts as inactive or inconclusive; further: nearly all actives have a fitted effect of over 55% in size; further: potency means the concentration at half of the fitted maximal effect)
How it was run: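 Stably transfected HaCaT (KeratinoSens), 1,500/well. Test agents in DMSO were applied for 23 h, 37 C/5% CO2. CellTiter-Fluor was incubated 1 h before the fluorescence read.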

[2] = Nuclear factor erythroid 2-related factor 2/antioxidant responsive element (Nrf2/ARE) small molecule agonists: luciferase reporter gene qHTS assay in human keratinocytes (AID 1919969); further: nearly all actives have a fitted effect of over 35% in size; further: potency means the concentration at half of the fitted maximal effect
[3] = molecular target: Gonadotropin-releasing hormone receptor (Homo sapiens) (UniProt P30968); assay: Human gonadotropin-releasing hormone receptor (GnRHR) small molecule agonists, calcium flux assay in GnRHR-HEK293 cells (AID 1920063); further: nearly all actives have a fitted effect of over 35% in size
Sequence of Gonadotropin-releasing hormone receptor (Homo sapiens) (P30968 whole entry, looked up): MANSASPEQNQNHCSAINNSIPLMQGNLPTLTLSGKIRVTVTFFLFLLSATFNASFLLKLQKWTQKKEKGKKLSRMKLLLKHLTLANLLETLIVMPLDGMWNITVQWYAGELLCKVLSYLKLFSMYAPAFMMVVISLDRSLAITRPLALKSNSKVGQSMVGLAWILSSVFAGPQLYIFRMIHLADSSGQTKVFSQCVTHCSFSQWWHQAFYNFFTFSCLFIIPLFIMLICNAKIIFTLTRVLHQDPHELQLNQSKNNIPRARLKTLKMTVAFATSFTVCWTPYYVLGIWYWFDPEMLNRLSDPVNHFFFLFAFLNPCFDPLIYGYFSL
How it was run: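 Stable human GnRHR HEK293 line. 18 h plating, then calcium dye for 1 h at 37 C. Agonist-mode compound addition from DMSO stocks; fluorescence monitored 3 min.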

[4] = molecular target: KiSS-1 receptor (Homo sapiens) (UniProt Q969F8); assay: Human kisspeptin (KISS1R) small molecule agonists, calcium flux assay in KISS1R-HEK293 cells (AID 1920064; active means well fitted curve in the direction sought with a large enough effect in the repeat runs; an effect the other way counts as inactive or inconclusive)
Sequence of KiSS-1 receptor (Homo sapiens) (Q969F8 whole entry, looked up): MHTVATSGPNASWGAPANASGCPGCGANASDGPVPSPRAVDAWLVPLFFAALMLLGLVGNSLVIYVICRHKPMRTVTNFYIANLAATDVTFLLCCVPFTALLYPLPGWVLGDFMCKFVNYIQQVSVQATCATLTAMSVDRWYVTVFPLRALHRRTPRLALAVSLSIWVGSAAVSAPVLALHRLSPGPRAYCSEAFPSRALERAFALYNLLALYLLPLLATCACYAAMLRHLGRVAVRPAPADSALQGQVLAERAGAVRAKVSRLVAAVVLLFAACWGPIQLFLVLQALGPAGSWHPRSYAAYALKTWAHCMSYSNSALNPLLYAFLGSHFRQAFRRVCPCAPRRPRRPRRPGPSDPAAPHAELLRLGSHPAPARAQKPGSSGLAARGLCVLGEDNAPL
How it was run: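 After overnight (18 h) culture at 37 C/5% CO2, human KISS1R-HEK293 cells received calcium dye for 1 h, then test compound; emission at 540 nm (excitation 480 nm) was tracked for 3 min.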

[5] = G protein-coupled receptor (GPCR) small molecule agonists, calcium flux assay: HEK293 wild type cell line counter screen (AID 1920065)
How it was run: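 Following 18 h incubation at 37 C/5% CO2, plates got calcium dye for 1 h; compounds, ATP or DMSO were then pinned in and fluorescence followed kinetically (480/540 nm).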

[6] = p53 small molecule agonists, cell-based qHTS assay with human liver microsomes (AID 1963577)
How it was run: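 Cells carrying a p53-responsive bla reporter were rested 5 h (37 C, 5% CO2) before compound transfer. Human liver microsomes plus NADPH, 0.5 mg/mL final apiece, supplied metabolism during the 16 h 37 C exposure.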

[7] = p53 small molecule agonists, cell-based qHTS assay with rat liver microsomes (AID 1963578)
How it was run: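 Fluorescence from a beta-lactamase reporter under a p53 response element was measured after cells had been incubated 16 h at 37 C with test compound and rat liver microsomes plus NADPH (0.5 mg/mL final each).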

[8] = p53 small molecule agonists, cell-based qHTS assay with rat liver microsomes: qHTS cell viability counter screen (AID 1963580); further: nearly all actives have a fitted effect of over 45% in size
How it was run: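 Cytotoxicity counter screen: intracellular ATP measured by CellTiter-Glo luminescence in the same wells as the beta-lactamase reporter read, on HCT-116 p53RE-bla cells exposed 16 h at 37 C to compounds with rat liver microsomes and NADPH, each 0.5 mg/mL final.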

[9] = p53 small molecule agonists, cell-based qHTS assay: qHTS cell viability counter screen (AID 1963581); further: nearly all actives have a fitted effect of over 45% in size
How it was run: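 qHTS counter screen: 16 h compound exposure at 37 C of p53RE-bla HCT-116 cells (4,000 per well, seeded 5 h prior), cell viability by ATP luminescence.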

[10] = p53 small molecule agonists, cell-based qHTS assay (AID 1963582; active means well fitted activation curve with a large enough effect in the signal ratio in the repeat runs, not every such curve was filed as active; the % refers to the signal ratio)
How it was run: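 Measured: fluorescence from cleaved LiveBLAzer substrate. System: p53RE-bla cells, 16 h compound treatment at 37 C, 2 h substrate step at room temperature.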

[11] = molecular target: 5-hydroxytryptamine receptor 2A (Homo sapiens) (UniProt P28223); assay: 5-hydroxytryptamine receptor 2A (HTR2A) small molecule antagonists, cell-based qHTS assay (AID 1963586); further: nearly all actives have a fitted effect of over 45% in size; further: potency means the concentration at half of the fitted maximal effect
Sequence of 5-hydroxytryptamine receptor 2A (Homo sapiens) (P28223 whole entry, looked up): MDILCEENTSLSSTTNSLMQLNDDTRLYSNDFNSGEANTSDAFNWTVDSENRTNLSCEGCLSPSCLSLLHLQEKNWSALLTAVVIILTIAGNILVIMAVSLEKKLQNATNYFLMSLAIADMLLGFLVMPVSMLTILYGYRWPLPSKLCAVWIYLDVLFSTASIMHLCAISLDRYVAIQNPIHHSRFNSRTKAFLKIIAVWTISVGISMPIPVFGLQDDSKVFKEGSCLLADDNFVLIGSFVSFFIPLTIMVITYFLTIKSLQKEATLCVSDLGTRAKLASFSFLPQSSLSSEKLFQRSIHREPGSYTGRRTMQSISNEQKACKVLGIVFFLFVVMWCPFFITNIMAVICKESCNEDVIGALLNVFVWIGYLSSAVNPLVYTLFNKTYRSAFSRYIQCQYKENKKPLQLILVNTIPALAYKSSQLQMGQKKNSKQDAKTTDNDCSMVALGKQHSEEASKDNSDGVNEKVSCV
How it was run: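 CHO cells stably expressing human HTR2A were plated for 18 h at 37 C, then loaded with calcium dye for 1 h. Compounds were preincubated 5 min at room temperature before DOI (4 nM solution) was added. Kinetic fluorescence was read for 3 min.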

[12] = molecular target: 5-hydroxytryptamine receptor 2A (Homo sapiens) (UniProt P28223); assay: 5-hydroxytryptamine receptor 2A (HTR2A) small molecule agonists, cell-based qHTS assay (AID 1963587); further: nearly all actives have a fitted effect of over 30% in size
How it was run: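 CHO cells stably expressing human HTR2A, plated 18 h, loaded with calcium dye 1 h at 37 C. Agonist mode: compounds added and intracellular calcium fluorescence recorded kinetically for 2 min at 1 sec intervals.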

[13] = molecular target: Muscarinic acetylcholine receptor M1 (Homo sapiens) (UniProt P11229); assay: Cholinergic receptor muscarinic 1 (CHRM1) small molecule antagonists, cell-based qHTS assay (AID 1963588); further: nearly all actives have a fitted effect of over 40% in size
Sequence of Muscarinic acetylcholine receptor M1 (Homo sapiens) (P11229 whole entry, looked up): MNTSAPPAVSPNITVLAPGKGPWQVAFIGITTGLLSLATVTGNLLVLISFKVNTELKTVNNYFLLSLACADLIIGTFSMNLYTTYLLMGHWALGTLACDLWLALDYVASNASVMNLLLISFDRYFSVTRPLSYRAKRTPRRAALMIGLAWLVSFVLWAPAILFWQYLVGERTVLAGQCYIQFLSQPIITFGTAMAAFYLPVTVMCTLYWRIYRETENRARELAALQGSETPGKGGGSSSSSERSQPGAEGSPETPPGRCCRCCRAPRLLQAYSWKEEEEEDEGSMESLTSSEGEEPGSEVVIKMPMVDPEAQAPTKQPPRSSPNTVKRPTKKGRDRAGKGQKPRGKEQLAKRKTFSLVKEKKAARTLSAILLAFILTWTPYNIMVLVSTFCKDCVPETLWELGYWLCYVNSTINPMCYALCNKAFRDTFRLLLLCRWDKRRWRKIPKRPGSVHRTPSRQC
How it was run: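 Compounds were tested at 15 concentrations in three independent runs. Dye-loaded CHRM1-CHO cells were exposed 5 min at room temperature before stimulation by acetylcholine added at 50nM. Intracellular calcium was read kinetically on FDSS for 3 min.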

[14] = molecular target: Muscarinic acetylcholine receptor M1 (Homo sapiens) (UniProt P11229); assay: Cholinergic receptor muscarinic 1 (CHRM1) small molecule agonists, cell-based qHTS assay (AID 1963589); further: nearly all actives have a fitted effect of over 35% in size
How it was run: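 Kinetic fluorescence (1 s intervals) of calcium-sensitive dye in human M1 CHO cells after compound addition; cells pre-incubated 18 h at 37 C/5% CO2 and dye-loaded 1 h.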

[15] = cAMP Responsive Elements (CRE) small molecule antagonists, cell-based qHTS assay (AID 1963591; active means well fitted inhibition curve with a large enough effect in the signal ratio in the repeat runs, not every such curve was filed as active; the % refers to the signal ratio)
How it was run: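 Reporter line CRE-bla HEK 293T in dialyzed-FBS DMEM; cells preincubated 18 h, treated 3 h with compound plus NKH477 (0.25 uM final); LiveBLAzer FRET, 2 h RT.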

[16] = molecular target: Beta-2 adrenergic receptor (Homo sapiens) (UniProt P07550); assay: Adrenergic beta2 receptor (ADRB2) small molecule antagonists, cell-based qHTS assay (AID 1963592); further: series mostly up to about 92 µM; nearly all actives have a fitted effect of over 50% in size
Sequence of Beta-2 adrenergic receptor (Homo sapiens) (P07550 whole entry, looked up): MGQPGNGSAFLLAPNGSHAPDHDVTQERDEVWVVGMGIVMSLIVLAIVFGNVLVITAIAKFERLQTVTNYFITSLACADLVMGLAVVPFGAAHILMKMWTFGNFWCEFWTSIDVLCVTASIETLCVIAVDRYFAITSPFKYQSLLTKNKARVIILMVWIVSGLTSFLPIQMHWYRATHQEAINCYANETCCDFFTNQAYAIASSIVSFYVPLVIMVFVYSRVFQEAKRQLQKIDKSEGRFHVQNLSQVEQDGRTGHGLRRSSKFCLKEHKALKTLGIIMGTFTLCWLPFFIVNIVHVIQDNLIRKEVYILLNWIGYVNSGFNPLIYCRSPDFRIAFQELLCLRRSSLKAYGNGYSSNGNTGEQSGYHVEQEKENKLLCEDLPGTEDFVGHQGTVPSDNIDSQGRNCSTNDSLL
How it was run: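 Assay format: CHO-ADRB2 cells, 18-20hr seeding at 37C/5% CO2, then compound plus 1nM isoproterenol agonist mix for 0.5hr RT. Homogeneous time-resolved fluorescence cAMP detection after 1hr, expressed as 665/615 nm ratio.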

[17] = molecular target: D(2) dopamine receptor (Homo sapiens) (UniProt P14416); assay: Dopamine D2 receptor (DRD2) small molecule agonists, cell-based qHTS assay (AID 1963594); further: nearly all actives have a fitted effect of over 35% in size; further: potency means the concentration at half of the fitted maximal effect
Sequence of D(2) dopamine receptor (Homo sapiens) (P14416 whole entry, looked up): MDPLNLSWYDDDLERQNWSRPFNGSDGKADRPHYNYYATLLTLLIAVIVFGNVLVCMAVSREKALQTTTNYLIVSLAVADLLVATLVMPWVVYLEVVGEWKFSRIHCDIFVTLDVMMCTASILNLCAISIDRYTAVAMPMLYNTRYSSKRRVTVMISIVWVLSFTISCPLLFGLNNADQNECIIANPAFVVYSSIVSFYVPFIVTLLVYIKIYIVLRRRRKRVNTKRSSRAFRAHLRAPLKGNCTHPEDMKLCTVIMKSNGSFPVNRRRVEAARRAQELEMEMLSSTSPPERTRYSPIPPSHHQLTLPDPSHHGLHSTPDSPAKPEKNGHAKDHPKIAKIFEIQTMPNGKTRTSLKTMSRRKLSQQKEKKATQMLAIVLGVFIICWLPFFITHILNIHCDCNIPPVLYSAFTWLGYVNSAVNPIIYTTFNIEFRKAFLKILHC
How it was run: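 HEK293 cells stably expressing human DRD2, pre-treated with PDE inhibitor Ro20-1724 (0.1 mM final) and compound 10 min at room temperature, then stimulated with NKH477 (200nM […]) for 30 min. cAMP read by HTRF (665/620 nm).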

[18] = molecular target: D(2) dopamine receptor (Homo sapiens) (UniProt P14416); assay: Dopamine D2 receptor (DRD2) small molecule antagonists, cell-based qHTS assay (AID 1963595; active means well fitted inhibition curve with a large enough effect in the signal ratio in the repeat runs, with a control signal flat; the % refers to the signal ratio)
How it was run: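 Antagonist mode in DRD2-HEK293 cells: after compound addition with 0.1 mM Ro20-1724, cells received quinpirole (12 nM) and NKH477 (200 nM) for 30 min at room temperature; HTRF cAMP read after 1 h detection.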

[19] = cAMP Responsive Elements (CRE) small molecule agonists, cell-based qHTS assay (AID 1963590)
How it was run: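 Test agents in DMSO were incubated 3 h at 37 C/5% CO2 with CRE-bla HEK 293T cells seeded 18 h earlier; LiveBLAzer B/G FRET substrate was added and read after 2 h at room temperature.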
On the % scale 0 is the no-effect control and ±100 the full control effect.

CCCCOCCOC(=O)CCCCCCCCC(=O)OCCOCCCC
inactive: Potency [1] | Potency [2] | Potency [3] | outcome [4] | outcome [5] | Potency [6] | Potency [7] | Potency [8] | Potency [9] | Potency [10] | Potency [11] | Potency [12] | Potency [13] | Potency [14] | Potency [15] | Potency [16] | Potency [17] | Potency [18]

COc1cc2c(N3CCN(C(=O)Nc4ccc(OC(C)C)cc4)CC3)ncnc2cc1OCCCN1CCCCC1
active: Potency [1] 23.7 µM
inactive: Potency [2] | Potency [3] | outcome [4] | outcome [5] | Potency [6] | Potency [7] | Potency [8] | Potency [9] | Potency [10] | Potency [11] | Potency [12] | Potency [13] | Potency [15] | Potency [16] | Potency [17]

CC(C)Nc1nc(N)nc(Cl)n1
inactive: Potency [1] | Potency [2] | Potency [3] | outcome [4] | outcome [5] | Potency [6] | Potency [7] | Potency [8] | Potency [9] | Potency [10] | Potency [11] | Potency [12] | Potency [13] | Potency [14] | Potency [19] | Potency [16] | Potency [17] | Potency [18]

CCCCCCCC(=O)Oc1c(Br)cc(C#N)cc1Br
inactive: Potency [1] | Potency [2] | Potency [3] | outcome [4] | outcome [5] | Potency [6] | Potency [7] | Potency [8] | Potency [9] | Potency [10] | Potency [11] | Potency [12] | Potency [13] | Potency [14] | Potency [16] | Potency [17] | Potency [18]

O=[N+]([O-])c1ccc(/C=N\O)o1
active: Potency [2] 23.7 µM
inactive: Potency [1] | Potency [3] | outcome [4] | outcome [5] | Potency [6] | Potency [7] | Potency [8] | Potency [9] | Potency [10] | Potency [11] | Potency [12] | Potency [19] | Potency [15] | Potency [17] | Potency [18]

CCOC(=O)C(C)(C)C
inactive: Potency [1] | Potency [2] | Potency [3] | outcome [4] | outcome [5] | Potency [6] | Potency [7] | Potency [8] | Potency [9] | Potency [10] | Potency [11] | Potency [12] | Potency [13] | Potency [14] | Potency [19] | Potency [16] | Potency [17] | Potency [18]

COc1ccc(C(=O)Nc2nc3ccccc3c(NCc3ccccc3)c2C#N)cc1
inactive: Potency [1] | Potency [2] | Potency [3] | outcome [4] | outcome [5] | Potency [6] | Potency [7] | Potency [8] | Potency [9] | Potency [10] | Potency [11] | Potency [12] | Potency [13] | Potency [14] | Potency [17] | Potency [18]

CCCCCCCCCCCCCCCCCO
inactive: activity change, negative = cytotoxicity [1] 0.787% [at 19 µM] | activity, positive = activation [2] -1.74% [at 19 µM] | activity change [3] 4.53% [at 11.8 µM, hits give high values] | activation [4] 3.41% [at 15.8 µM] | activation [5] -0.253% [at 11.8 µM] | activation [6] 4.84% [at 13.5 µM] | activation [7] 1.18% [at 13.6 µM] | activity change, negative = cytotoxicity [8] -2.14% [at 13.5 µM] | activity change, negative = cytotoxicity [9] 17.8% [at 13.5 µM] | activation [10] -2.02% [at 13.5 µM] | activity, negative = inhibition [11] -18.1% [at 12.7 µM] | activity, negative = inhibition [13] -16.4% [at 12.6 µM] | activation [14] -0.0126% [at 15.8 µM] | activation [19] -0.514% [at 19 µM] | activity change, negative = inhibition [15] 0.936% [at 18.9 µM] | activity change, negative = inhibition [16] -1.56% [at 19 µM] | activation [17] 0.198% [at 19 µM] | activity change, negative = inhibition [18] 6.26% [at 18.9 µM]

CC(C)=CCC[C@@](C)(O)[C@H]1CC=C(C)CC1
inactive: Potency [1] | Potency [2] | Potency [3] | outcome [4] | outcome [5] | Potency [6] | Potency [7] | Potency [8] | Potency [9] | Potency [10] | Potency [11] | Potency [13] | Potency [14] | Potency [19] | Potency [15] | Potency [16] | Potency [17] | Potency [18]

CCN(CC)C(=O)N1CCN(C)CC1
inactive: Potency [1] | Potency [2] | Potency [3] | outcome [4] | outcome [5] | Potency [6] | Potency [7] | Potency [8] | Potency [9] | Potency [10] | Potency [11] | Potency [12] | Potency [13] | Potency [19] | Potency [16] | Potency [17] | Potency [18]

CC(C)(C)c1ccccc1
inactive: Potency [1] | Potency [2] | Potency [3] | outcome [4] | outcome [5] | Potency [6] | Potency [7] | Potency [8] | Potency [9] | Potency [10] | Potency [11] | Potency [12] | Potency [13] | Potency [14] | Potency [19] | Potency [15] | Potency [16] | Potency [17] | Potency [18]

CCCCCCCCN
inactive: Potency [1] | Potency [2] | Potency [3] | outcome [4] | outcome [5] | Potency [6] | Potency [7] | Potency [8] | Potency [9] | Potency [10] | Potency [11] | Potency [14] | Potency [19] | Potency [16] | Potency [17] | Potency [18]

CN(C)CCN1CCN(c2cccc(Cl)c2)C1=O
inactive: Potency [1] | Potency [2] | Potency [3] | outcome [4] | outcome [5] | Potency [6] | Potency [7] | Potency [8] | Potency [9] | Potency [10] | Potency [12] | Potency [14] | Potency [19] | Potency [16]
active: Potency [11] 1.83 µM | Potency [17] 13.3 µM

C#CC(C)N(C)C(=O)Nc1ccc(Cl)cc1 (stereo not given)
inactive: Potency [1] | Potency [2] | Potency [3] | outcome [4] | outcome [5] | Potency [6] | Potency [7] | Potency [8] | Potency [9] | Potency [10] | Potency [11] | Potency [12] | Potency [13] | Potency [14] | Potency [19] | Potency [16] | Potency [17] | Potency [18]

O=P(O)(O)Oc1ccccc1
inactive: Potency [1] | Potency [2] | Potency [3] | outcome [4] | outcome [5] | Potency [6] | Potency [7] | Potency [8] | Potency [9] | Potency [10] | Potency [11] | Potency [12] | Potency [13] | Potency [14] | Potency [19] | Potency [15] | Potency [16] | Potency [17] | Potency [18]
